Screen size: about 320,000 compounds; about 2,100 (0.66%) were called active. Another 53% or so got no clear call; they are omitted. Calls come from the whole dose curve; as a rule, active = well fitted inhibition curve with a large enough effect in the signal ratio, with a control signal flat (not every such curve was filed as active); inconclusive = small, poorly fitted or top-dose-only effect, or effect the other way, or a change in a side signal; inactive = flat fitted curve, though single readings scatter; the % refers to the signal ratio. Many of the other results were omitted from the sample, so actives are more common in it than they were.
Assay: qHTS Assay for Lipid Storage Modulators in Drosophila S3 Cells;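 for cell number change: cells counted by Cell Tracker Red CMTPX staining in the red channel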
Conditions: BODIPY lipid droplet fluorescence, 18-24 h, cells fed with added oleic acid; cell number change: measured here: cell count max response; series mostly up to 46.1 µM
In short: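 Drosophila S3 cells loaded with oleic acid (400 uM, as added) and compounds at several concentrations; lipid droplets imaged by 488-nm laser-scanning cytometry, 500–530 nm intensity and object ratio to cell channel. Percent activity normalized to 20 uM Triacsin C.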
For `C/C(=C/Cc1c(O)cc2oc(C)cc(=O)c2c1O)COC1OC(CO)C(O)C(O)C1O` (stereo not given), the Potency was “inactive” and the cell number change was 6.97%.
With `Cc1ccc(NC(=O)COC(=O)c2ccc(C)c(S(=O)(=O)N3CCOCC3)c2)cc1` the Potency was “inactive” and the cell number change was 6.4%.
With `CCOC(=O)c1[nH]ncc1CN1CCCC(C(=O)c2ccc(SC)cc2)C1` (stereo not given) the Potency was “inactive” and the cell number change was 0.969%.
For `CC1CCN(C2(O)C(=O)Nc3ccc([N+](=O)[O-])cc32)CC1` (stereo not given), the Potency was “inactive” and the cell number change was -1.63%.
With `COc1cc2[nH]c(=O)n(Cc3ccc(C(=O)N4CCC(N5CCCCC5)CC4)cc3)c(=O)c2cc1OC` the Potency was 0.411 µM (active) and the cell number change was -3.59%.
With `COc1ccc(OC)c(CNc2ncc(-c3ccc(F)cc3)n2C)c1` the Potency was 32.6 µM (active) and the cell number change was -16.1%.
For `O=C(O)c1cccc(NC(=O)C2CC(=O)N(Cc3ccccc3)C2)c1` (stereo not given), the Potency was 4.61 µM (active) and the cell number change was -0.647%.
With `O=C(CN1CCN(S(=O)(=O)c2ccccc2)CC1)Nc1ccc(Cl)c(Cl)c1` the Potency was “inactive” and the cell number change was 16.9%.
In the case of `COc1ccc(-n2c(O)c(/C=N/NS(=O)(=O)c3cccc([N+](=O)[O-])c3)c3ccccc3c2=O)cc1OC`, the Potency is reported as 16.4 µM (active) and the cell number change is reported as -20.8%.
For `COc1ccccc1CNCc1cc(OC)c(OC)cc1OC`, the Potency was “inactive” and the cell number change was -2.42%.
For `O=C(O)CCC(=O)N1N=C(c2ccco2)CC1c1cccs1` (stereo not given), the Potency was “inactive” and the cell number change was -1.36%.
With `C=CCN1C(=O)C2(OCCO2)c2cc(C)ccc21` the Potency was “inactive” and the cell number change was 5.32%.
In the case of `O=C(N/N=C/c1ccsc1)c1ccc2c(c1)OCO2`, the Potency is reported as “inactive” and the cell number change is reported as 17%.
For `C=CCn1c(SCC(=O)Nc2nccs2)nnc1-c1cc2cccc(OC)c2o1`, the Potency was “inactive” and the cell number change was -25.4%.
In the case of `Cc1ccc(NC(=O)c2cccs2)cc1[N+](=O)[O-]`, the Potency is reported as “inactive” and the cell number change is reported as -1.31%.
For `CN(CC(=O)Nc1c(Cl)cccc1Cl)C(=O)c1ccncc1`, the Potency was “inactive” and the cell number change was 22.3%.
For `N#Cc1nc(-c2cccs2)oc1NCc1ccc(Cl)cc1`, the Potency was “inactive”.
With `O=C(CSc1nnc(-c2ccco2)n1-c1ccccc1)N1CCOCC1` the Potency was “inactive”.
For `O=C(Cc1ccc([N+](=O)[O-])cc1)N1CCN(c2ccc([N+](=O)[O-])cc2)CC1`, the Potency was “inactive” and the cell number change was 2.07%.
For `Cc1cc(=O)[nH]c(SCC(N)=O)c1C#N`, the Potency was 23.1 µM (active) and the cell number change was -10.4%.
In the case of `CCOc1ccc(-c2ccc(NS(=O)(=O)c3ccc([N+](=O)[O-])cc3)cc2)nn1`, the Potency is reported as “inactive” and the cell number change is reported as 0.33%.
In the case of `Cc1nc2ccc(NC(=S)NC(C)C)cc2nc1C`, the Potency is reported as “inactive” and the cell number change is reported as -1.16%.
In the case of `COc1ccc(-c2nc(C(=O)NCC3CCCO3)cc3c2[nH]c2ccccc23)cc1` (stereo not given), the Potency is reported as “inactive” and the cell number change is reported as -11.3%.
With `CCN(CC)C1CCN(Cc2cn[nH]c2-c2ccc(OC)c(F)c2)C1` (stereo not given) the Potency was “inactive” and the cell number change was 7.18%.
In the case of `COc1ccc(/C=C(/C#N)C(=O)NC2CCCCC2)cc1Br`, the Potency is reported as “inactive” and the cell number change is reported as -11.6%.
With `O=[N+]([O-])c1ccc(-c2ccc(/C=N/Nc3nc(N4CCCC4)nc(N4CCCC4)n3)o2)cc1` the Potency was “inactive” and the cell number change was -13%.
For `C=CCN(C(=O)c1oc2c(Cl)cc(C)cc2c1C)C1CCS(=O)(=O)C1` (stereo not given), the Potency was 20.6 µM (active) and the cell number change was 7.31%.
In the case of `CC1=C(C)CC(C(=O)NCC(=O)c2ccccc2)C(C(=O)O)C1` (stereo not given), the Potency is reported as “inactive”.
In the case of `Cc1nn(Cc2ccc(Cl)cc2)c(C)c1NC(=O)C(c1ccccc1)c1ccccc1`, the Potency is reported as 23.1 µM (active) and the cell number change is reported as -18.5%.
In the case of `CN(C(=O)CCN1C(=O)/C(=C/c2ccccc2)SC1=S)C1CCS(=O)(=O)C1` (stereo not given), the Potency is reported as “inactive” and the cell number change is reported as 10.8%.
For `O=C(CCCCCNC(=O)c1ccccc1)N/N=C/c1ccco1`, the Potency was “inactive”.
With `O=C(CSc1ncnc2c1nnn2Cc1ccccc1)NC1CCCC1` the Potency was “inactive” and the cell number change was -1.92%.
With `COc1ccc(C)cc1NC(=O)C1CCN(S(=O)(=O)c2cccc3nonc23)CC1` the Potency was 3.66 µM (active) and the cell number change was 15.9%.
In the case of `Cc1ccc(Nc2nc(N)nc(CN3CCN(C)CC3)n2)cc1`, the Potency is reported as 25.9 µM (active) and the cell number change is reported as -12%.
In the case of `O=C(Nc1ccccc1N1CCCCC1)c1ccc(Cl)cc1`, the Potency is reported as “inactive” and the cell number change is reported as 12%.
In the case of `COc1cc(NC(=O)c2ccccc2)ccc1NC(=O)c1cc2ccccc2o1`, the Potency is reported as “inactive” and the cell number change is reported as -16.3%.
With `O=C(N/N=C/c1ccc([N+](=O)[O-])s1)c1ccccc1` the Potency was “inactive”.
In the case of `CC(NC(=O)CC1Nc2ccccc2NC1=O)c1ccccc1` (stereo not given), the Potency is reported as “inactive”.
For `CCC(C(=O)NC(C)(C)C)N(Cc1ccccc1Cl)C(=O)c1snc(C(N)=O)c1N` (stereo not given), the Potency was “inactive” and the cell number change was -22.3%.
For `Nc1c(C(=O)NC2CCCCC2)nsc1C(=O)OCC(=O)NC1CCCCC1`, the Potency was “inactive” and the cell number change was -16.5%.
With `O=C(CN1C(=O)c2ccccc2C1=O)Nc1ccc(-c2nc3ccccc3o2)cc1` the Potency was “inactive”.
With `Cc1ccc2nsnc2c1NC(=O)c1cccc([N+](=O)[O-])c1` the Potency was “inactive” and the cell number change was 3.04%.
In the case of `O=C(CSc1ncccn1)Nc1ccccc1`, the Potency is reported as “inactive” and the cell number change is reported as 17.6%.
In the case of `COc1cc(-c2noc(CCC(=O)NC3CCCC3)n2)cc(OC)c1OC`, the Potency is reported as “inactive” and the cell number change is reported as -0.87%.
For `Nc1nnc(SCC(=O)Nc2ccc(S(=O)(=O)N3CCOCC3)cc2)s1`, the Potency was “inactive”.
In the case of `Cc1cccc(NC(=O)c2ccc(-c3ccccc3[N+](=O)[O-])o2)c1`, the Potency is reported as “inactive” and the cell number change is reported as 15.3%.
With `CCN1CCN(C(=O)c2cc(COc3ccc4ncccc4c3)on2)CC1` the Potency was “inactive” and the cell number change was -6.54%.
In the case of `COc1ccc(Cl)cc1NC(=O)CN(C)CC(=O)Nc1ccccc1-c1ccccc1`, the Potency is reported as “inactive” and the cell number change is reported as 22.9%.
For `CCNC(=S)N1CCN=C1Nc1nc(C)cc(C)n1`, the Potency was “inactive” and the cell number change was 8.32%.

Reference: PubChem BioAssay AID2685 (National Center for Advancing Translational Sciences (NCATS), 2010)
Potency is the fitted concentration of half-maximal effect.
